Measured values published in PMC7826789 (International Journal of Molecular Sciences, 2021).

Tests used:
PIK3CB = conditions: Compound Concentration (nM):1000
PIK3CD = conditions: Compound Concentration (nM):1000
PIK3CG = conditions: Compound Concentration (nM):1000
PIK4CB = tested on: T1, PIK4CB; conditions: Compound Concentration (nM):1000
T1 construct: gene PI4KB

PIKFYVE = conditions: Compound Concentration (nM):1000
PIM1 = conditions: Compound Concentration (nM):1000
PIM2 = conditions: Compound Concentration (nM):1000
PIM3 = conditions: Compound Concentration (nM):1000
PIP5K1A = conditions: Compound Concentration (nM):1000
PIP5K1C = conditions: Compound Concentration (nM):1000
PIP5K2B = tested on: T2, PIP5K2B; conditions: Compound Concentration (nM):1000
T2 construct: gene PIP4K2B

PIP5K2C = tested on: T3, PIP5K2C; conditions: Compound Concentration (nM):1000
T3 construct: gene PIP4K2C

PKAC-alpha = tested on: T4, PKAC-alpha; conditions: Compound Concentration (nM):1000
T4 construct: gene PRKACA

PKAC-beta = tested on: T5, PKAC-beta; conditions: Compound Concentration (nM):1000
T5 construct: gene PRKACB

PKMYT1 = conditions: Compound Concentration (nM):1000
PKN1 = conditions: Compound Concentration (nM):1000
PKN2 = conditions: Compound Concentration (nM):1000
PKNB(M.tuberculosis) = conditions: 1 µM
PLK1 = conditions: Compound Concentration (nM):1000
PLK2 = conditions: Compound Concentration (nM):1000
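Note: KINOMEscan scanMAX binding as percent activity remaining versus control; lower means stronger binding.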

Row | SMILES | Percent Control (PIK3CB) | Percent Control (PIK3CD) | Percent Control (PIK3CG) | Percent Control (PIK4CB) | Percent Control (PIKFYVE) | Percent Control (PIM1) | Percent Control (PIM2) | Percent Control (PIM3) | Percent Control (PIP5K1A) | Percent Control (PIP5K1C) | Percent Control (PIP5K2B) | Percent Control (PIP5K2C) | Percent Control (PKAC-alpha) | Percent Control (PKAC-beta) | Percent Control (PKMYT1) | Percent Control (PKN1) | Percent Control (PKN2) | Percent Control (PKNB(M.tuberculosis)) | Percent Control (PLK1) | Percent Control (PLK2)
1 | COc1ccc2[nH]c3c4[nH]c5ccc(OC)cc5c4c4c(c3c2c1)C(=O)NC4=O [GW296115X] | 88% | 64% | 87% | 100% | 0% | 46% | 0.5% | 2.6% | 100% | 81% | 100% | 28% | 87% | 89% | 97% | 42% | 52% | 67% | 90% | 95%
2 | O=C1Nc2ccc(C(=O)c3ccco3)cc2C1=Cc1cc(Cl)c(O)c(Cl)c1 [GW406108X] | 100% | 79% | 47% | 0.8% | 88% | 32% | 61% | 9.9% | 88% | 43% | 95% | 65% | 100% | 100% | 100% | 83% | 63% | 90% | 49% | 27%
3 | COc1cc(/C=N/Nc2ncnc3[nH]ncc23)ccc1O [GW578748X] | 54% | 100% | 24% | 5% | 28% | 83% | 100% | 53% | 78% | 0% | 74% | 24% | 100% | 100% | 100% | 100% | 100% | 50% | 84% | 31%
4 | COc1cccc(-c2c[nH]c3c(N/N=C/c4ccncc4)ncnc23)c1 [GW814408X] | 100% | 92% | 88% | 100% | 1.1% | 82% | 100% | 75% | 71% | 28% | 100% | 9.1% | 100% | 100% | 100% | 100% | 100% | 99% | 95% | 100%
5 | CC1=C(C(=O)Nc2ccc3[nH]ncc3c2)C(c2ccc(Cl)c(Cl)c2)CC(=O)N1 (stereo not drawn) [GSK299115A] | 75% | 100% | 93% | 80% | 100% | 83% | 100% | 91% | 86% | 100% | 99% | 82% | 81% | 63% | 77% | 39% | 65% | 85% | 70% | 100%
6 | NS(=O)(=O)c1ccc(N/N=C2\C(=O)Nc3ccc(C(=O)NCc4ccncc4)cc32)cc1 [GW300657X] | 81% | 77% | 100% | 83% | 84% | 100% | 100% | 100% | 100% | 51% | 100% | 51% | 100% | 100% | 83% | 100% | 81% | 100% | 74% | 90%
7 | COC(=O)Nc1nc2ccc(Oc3ccc(NC(=O)Nc4cc(C(F)(F)F)ccc4F)cc3)cc2s1.Cl [GW693917A] | 100% | 76% | 100% | 95% | 100% | 100% | 100% | 100% | 100% | 100% | 100% | 96% | 100% | 95% | 95% | 82% | 57% | 70% | 67% | 96%
8 | O=C(Nc1n[nH]c2nc(-c3ccc(O)cc3)c(Br)cc12)C1CC1 [SB-725317] | 100% | 75% | 100% | 100% | 99% | 23% | 0.4% | 9.3% | 100% | 59% | 100% | 91% | 100% | 100% | 100% | 89% | 100% | 31% | 100% | 83%
9 | Cl.O=C(O[C@H]1CN[C@H](C#Cc2cc3ncnc(Nc4ccc5c(cnn5Cc5ccccc5)c4)c3s2)C1)N1CCOCC1 [GSK200398A] | 100% | 100% | 100% | 100% | 100% | 100% | 100% | 100% | 100% | 99% | 100% | 98% | 100% | 93% | 96% | 88% | 69% | 91% | 76% | 92%
10 | Cc1cc(O)cc(C)c1/C=C/c1cncc(C(N)=O)c1 [GW435821X] | 100% | 81% | 100% | 100% | 100% | 100% | 100% | 100% | 100% | 67% | 100% | 84% | 100% | 100% | 74% | 100% | 65% | 99% | 100% | 93%
11 | NS(=O)(=O)c1ccc(N/N=C2\C(=O)Nc3ccc(C(=O)NCCc4c[nH]cn4)cc32)cc1 [GW300660X] | 100% | 100% | 95% | 100% | 100% | 32% | 100% | 32% | 100% | 0.7% | 100% | 48% | 100% | 100% | 100% | 100% | 80% | 92% | 100% | 75%
12 | Cl.O=C(Nc1ccc(Oc2ccc3[nH]c(NC(=O)c4ccccc4)nc3c2)cc1)Nc1cc(C(F)(F)F)ccc1F [GW709042A] | 100% | 76% | 100% | 100% | 100% | 100% | 100% | 100% | 100% | 98% | 100% | 97% | 100% | 100% | 100% | 100% | 60% | 88% | 100% | 98%
13 | COc1ccc2c(-c3ccnc(Nc4cccc(OC(F)(F)F)c4)n3)cnn2n1 [GW810372X] | 100% | 69% | 85% | 72% | 69% | 100% | 100% | 100% | 77% | 66% | 100% | 32% | 100% | 100% | 100% | 100% | 76% | 82% | 91% | 100%
14 | COc1cc2ncnc(Nc3ccc4c(cnn4Cc4ccccc4)c3)c2cc1OC.Cl [GW282449A] | 100% | 100% | 100% | 100% | 93% | 100% | 100% | 100% | 100% | 76% | 100% | 73% | 100% | 37% | 100% | 100% | 100% | 100% | 91% | 100%
15 | CC1=C(C(=O)Nc2ccc3[nH]ncc3c2)C(c2ccc3ccccc3c2)CC(=O)N1 (stereo not drawn) [GSK270822A] | 70% | 100% | 97% | 73% | 83% | 91% | 100% | 92% | 95% | 99% | 100% | 83% | 64% | 68% | 90% | 45% | 76% | 87% | 73% | 100%
16 | Cl.c1ccc(Cc2nc3ccc(Nc4ncnc5ccccc45)cc3[nH]2)cc1 [GR269666A] | 100% | 98% | 100% | 100% | 100% | 100% | 100% | 100% | 100% | 86% | 100% | 71% | 100% | 100% | 100% | 92% | 100% | 100% | 80% | 100%
17 | COc1cccc(-n2ncc3c(N/N=C/c4ccncc4)ncnc32)c1 [GW784752X] | 94% | 100% | 54% | 90% | 18% | 100% | 100% | 100% | 86% | 79% | 91% | 19% | 100% | 99% | 100% | 100% | 100% | 100% | 88% | 94%
18 | COc1cc(C)c(N(C)C(=O)CN(C)C)cc1Nc1nc(Nc2cccc(F)c2C(N)=O)c2cc[nH]c2n1 [GSK2219385] | 100% | 75% | 100% | 85% | 97% | 90% | 92% | 86% | 100% | 100% | 100% | 92% | 100% | 100% | 78% | 89% | 88% | 63% | 81% | 100%
19 | COc1cc2ncn(-c3cc(O[C@H](C)c4ccccc4Cl)c(C(N)=O)s3)c2cc1OC [GSK237701A] | 31% | 28% | 12% | 67% | 74% | 88% | 100% | 66% | 0% | 9.9% | 15% | 20% | 100% | 96% | 100% | 100% | 83% | 62% |  | 1.8%
20 | CCc1ccc(Oc2nccc(-c3c(-c4ccc(F)cc4)ncn3C3CCNCC3)n2)cc1 [SB-242719] | 99% | 72% | 95% | 100% | 100% | 100% | 100% | 100% | 87% | 100% | 100% | 100% | 36% | 31% | 89% | 94% | 91% | 81% | 98% | 77%
